# Records with an inconclusive call do not appear. The source made the active and inactive calls. Rule for the calls: active = hit-call score of the fitted dose curve at least 0.9, where 1 is the maximum; inconclusive = response in the unintended direction; inactive = score below 0.9.
# Assay: CCTE_Mundy_HCI_iCellGABA_NOG_NeuriteLength: CCTE's Neurite Outgrowth Assay in iCellGABA cells for Neurite Length, Mundy Lab
# Method: CCTE_Mundy_HCI_iCellGABA_NOG is a multiplexed, cell-based-readout assay that uses iCell GABANeurons from FUJIFILM Cellular Dynamics, Inc. (FCDI), human GABAergic enriched neurons derived from induced pluripotent stem (iPS) cells, with measurements taken at 50.33 hours after chemical dosing in a microplate: 96-well plate.CCTE_Mundy_HCI_iCellGABA_NOG_NeuriteLength is one of four components of the CCTE_Mundy_HCI_iCellGABA_NOG assay. It measures neurite outgrowth related to neurite length using High Content Imaging of fluorescently labelled markers.Data from the assay component CCTE_Mundy_HCI_iCellGABA_NOG_NeuriteLength was analyzed at the endpoint CCTE_Mundy_HCI_iCellGABA_NOG_NeuriteLength in the positive analysis fitting direction relative to DMSO as the negative control and baseline of activity. Using a type of morphology reporter, loss-of-signal activity can be used to understand developmental effects.
# Exposure starts 2 hours post-plating by adding 10 ul of the working solution to 90 ul of media in the wells for a 1/10 dilution. Forty-eight hours after chemical treatment cells are fixed by direct addition of 100 ul of warm (37C) Dulbecco's phosphate buffered saline (DPBS) fixative solution containing 8% paraformaldehyde, 8% sucrose, and 0.1% of 3 mg/ml Hoechst 33342 into each well. Primary antibodies are prepared by dilution in Immunocytochemical Staining Buffer (ISB), 10X Dulbecco's PBS, 0.1% Saponin, 5% Bovine Serum Albumin, 0.5% NaN3 (Sodium Azide) and betaIII-tubulin (rabbit anti-betaIII-tubulin, 1:800) followed by Alexa Fluor-488 secondary (1:500) to label neuronal cell bodies and neurites. A Cellomics ArrayScan VTi HCS Reader is used for automated image acquisition and analysis of neurite outgrowth.
Structure (SMILES),outcome,AC50
CCOC(=O)CC(SP(=O)(OC)OC)C(=O)OCC (stereo unspecified),inactive,–
CCCSP(=O)(OCC)Oc1ccc(Br)cc1Cl (stereo unspecified),inactive,–
CCOP(=S)(Oc1cnc(C(C)(C)C)nc1)OC(C)C (stereo unspecified),inactive,–
CCOP(=S)(OCC)OC(Cl)C(Cl)(Cl)Cl (stereo unspecified),–,29.9 µM (active)
COP(=O)(OC)OC(Br)C(Cl)(Cl)Br (stereo unspecified),–,11.6 µM (active)
CCN(CC)c1nc(C)cc(OP(=S)(OC)OC)n1,–,78.8 µM (active)
CCOP(=S)(OCC)SCSC(C)(C)C,inactive,–
CCOP(=S)(OCC)Oc1nc(Cl)c(Cl)cc1Cl,–,24.3 µM (active)
CNC(=O)CSP(=O)(OC)OC,inactive,–
CNC(=O)CSP(=S)(OC)OC,inactive,–
COP(=O)(OC)C(O)C(Cl)(Cl)Cl (stereo unspecified),–,50 µM (active)
CCOP(=S)(OCC)SCSCC,inactive,–
CCOP(=O)(SC(C)CC)N1CCSC1=O (stereo unspecified),inactive,–
CCOP(=S)(OCC)Oc1ccc2c(C)c(Cl)c(=O)oc2c1,–,58 µM (active)
CCOC(=O)CC(SP(=S)(OC)OC)C(=O)OCC (stereo unspecified),–,78.6 µM (active)
COP(=S)(OC)SCN1C(=O)c2ccccc2C1=O,–,67.2 µM (active)
COP(=O)(OC)O/C(=C\Cl)c1cc(Cl)c(Cl)cc1Cl,–,60.7 µM (active)
COP(=O)(OC)OC=C(Cl)Cl,inactive,–
CCCCSP(=O)(SCCCC)SCCCC,inactive,–
CCCSP(=O)(OCC)SCCC,inactive,–
COP(=O)(OC)O/C(C)=C/C(=O)N(C)C,inactive,–

# Source: PubChem BioAssay AID2284382 (EPA ToxCast)
